In the library only some 6.3% were active in any assay of this set; here they are far more common.
Spn DPM-DC inh – S. pneumoniae DPM-DC inhibitors, primary screen, biochemical, PK/LDH-coupled NADH fluorescence; 65,000 tested, 0.49% active; purified DPM-DC; calls only at 10 µM; diphosphomevalonate decarboxylase (Streptococcus pneumoniae D39);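 active = the 320 compounds with the highest percent inhibition in the single-dose primary screen, excluding strongly autofluorescent ones, cut at about 32% in these data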;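 note: kinetic rate of NADH fluorescence loss reporting ADP formed by the decarboxylase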
A340 absorber – compound light absorbance at 340 nm, profiling panel, artefact control, biochemical, MLSMR library, data from PS, PMK, MK assays; compound absorbance at 340 nm, fold over control; fold change at 10 µM; 65,000 tested, under 10 active; AID 708, 2007;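 active = at 10 µM dose, initial 340 nm absorbance at least 2 fold that of control wells; inactive = change under 2 fold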;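 note: initial absorbance extrapolated from kinetic A340 decline of NADH oxidation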
NADH enzymes – inhibitors of PK/LDH coupling enzymes, profiling panel, artefact control, biochemical, MLSMR library; coupled PK/LDH NADH assays, four targets; 65,000 tested, 0.02% active; IC50, µM (series often up to 10 µM), for the others: at the highest dose inhibition;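 active = single-dose screening hits from any of four coupled enzyme assays that gave an IC50 when retested across doses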;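 note: the DPM-DC format reads NADH fluorescence rather than 340 nm absorbance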
Spn MK inh – S. pneumoniae MK inhibitors, primary screen, biochemical, PK/LDH-coupled NADH absorbance; purified MK, PK/LDH-coupled NADH absorbance 340 nm; inhibition, % at 10 µM; 65,000 tested, 0.48% active;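 active = ranked among the strongest by inhibition in the single 10 µM screen, a fixed top-ranked set picked for dose follow-up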
Autofluor 339 – intrinsic fluorescence of library compounds, ex339/em460 – biochemical, MLSMR library, data from DPM-DC assay, artefact control, profiling panel; compound autofluorescence, ex339/em460 nm, NADH buffer; active compounds read high; 1 = no-compound wells, NADH background; fluorescence fold increase at 10 µM; 65,000 tested, 5.5% active;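 active = at 10 µM, mean starting fluorescence two-fold or more over control wells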;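 note: signal is the first read of a kinetic run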
Spn PMK inh – S. pneumoniae PMK inhibitors, primary screen, biochemical, mevalonate pathway, pilot trial included; 65,000 tested, 0.49% active; purified PMK, PK/LDH-coupled NADH absorbance 340 nm; inhibition, % at 10 µM; phosphomevalonate kinase (Streptococcus pneumoniae D39); AID 539, 2006;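 active = top-ranked compounds by inhibition in the single 10 µM screen, taking a fixed number of the strongest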;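 note: 0% = full reaction with DMSO carrier and 100% = background rate without enzyme reaction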
Numbers without * were called inactive.

`COc1ccc(NC(=O)Cn2nnc(-c3ccccc3NC(=O)c3cccs3)n2)cc1` gave A340 absorber 1.05, NADH enzymes 6.0%, Spn MK inh 0.0, Autofluor 339 3.55* and Spn PMK inh 12.0.
Screening NC(=O)c1ccsc1NC(=O)COC(=O)c1ccccc1NCc1ccco1 returned A340 absorber 1.06, NADH enzymes 0.0%, Spn MK inh 0.0, Autofluor 339 2.14* and Spn PMK inh 0.0.
`CC(C)Cc1nc(NCCN2CCOCC2)c(C#N)c2c1COC(C)(C)C2` gave Spn DPM-DC inh inactive, A340 absorber 1.07, NADH enzymes 5.0%, Spn MK inh 0.0, Autofluor 339 1.19 and Spn PMK inh 10.0.
`COc1nc(C)ccc1-c1noc(-c2ccco2)n1` gave Spn DPM-DC inh inactive, A340 absorber 1.03, NADH enzymes 8.0%, Spn MK inh 8.0, Autofluor 339 1.15 and Spn PMK inh 7.0.
For COc1ccc(N(CC(=O)NCc2cccnc2)S(=O)(=O)c2c(C)nn(C)c2C)cc1 the results were Spn DPM-DC inh inactive, A340 absorber 1.02, NADH enzymes 7.0%, Spn MK inh 7.0, Autofluor 339 1.02 and Spn PMK inh 13.0.
Screening COC(=O)Cc1c(C)c2ccc(OC(=O)c3ccco3)cc2oc1=O returned A340 absorber 1.07, NADH enzymes 9.0%, Spn MK inh 14.0, Autofluor 339 2.12* and Spn PMK inh 3.0.
Screening COc1cc(CN2CCN(C(=O)CC(C)C)CC2)cc(OC)c1OC returned Spn DPM-DC inh inactive, A340 absorber 1.03, NADH enzymes 21.0%, Spn MK inh 52.0*, Autofluor 339 1.08 and Spn PMK inh 12.0.
Screening Cn1cc(C(=O)N2CCN(C(=O)c3ccco3)CC2)c2c3ccccc3n(C)c2c1=O returned Spn DPM-DC inh inactive, A340 absorber 1.07, NADH enzymes 12.0%, Spn MK inh 0.0, Autofluor 339 3.45* and Spn PMK inh 16.0.
CC1CCN(CCCn2c(=S)[nH]c3ccc(N4CCOCC4)cc3c2=O)CC1 was read as Spn DPM-DC inh inactive, A340 absorber 1.05, NADH enzymes 13.0%, Spn MK inh 0.0, Autofluor 339 3.23* and Spn PMK inh 14.0.
CC(C)Cn1cc(C(=O)NCCCN2CCCC2=O)c2c3ccccc3n(C)c2c1=O was read as Spn DPM-DC inh inactive, A340 absorber 1.03, NADH enzymes 14.0%, Spn MK inh 7.0, Autofluor 339 3.88* and Spn PMK inh 17.0.
For COc1cc(C2C(C#N)=C(C)NC3=C2C(=O)CC(C)(C)C3)cc(OC)c1O (stereo not given) the results were Spn DPM-DC inh active, A340 absorber 1.14, NADH enzymes 12.0%, Spn MK inh 1.0, Autofluor 339 1.14 and Spn PMK inh 0.0.
Screening c1c2c(cc3sc(N4CCCCC4)nc13)OCO2 returned Spn DPM-DC inh inactive, A340 absorber 1.01, NADH enzymes 8.0%, Spn MK inh 6.0, Autofluor 339 1.12 and Spn PMK inh 18.0.
For COc1nc(-c2ccccc2)ccc1-c1noc(-c2cccnc2)n1 the results were A340 absorber 1.06, NADH enzymes 12.0%, Spn MK inh 9.0, Autofluor 339 3.55* and Spn PMK inh 15.0.
For CCOC(=O)CSc1n[nH]c(-c2ccco2)n1 the results were Spn DPM-DC inh inactive, A340 absorber 1.04, NADH enzymes 6.0%, Spn MK inh 6.0, Autofluor 339 1.07 and Spn PMK inh 13.0.
`COc1cc(C)nc(Nc2nc(C)c(C(C)=O)s2)n1` gave Spn DPM-DC inh inactive, A340 absorber 1.14, NADH enzymes 3.0%, Spn MK inh 1.0, Autofluor 339 1.07 and Spn PMK inh 4.0.
COc1ccc(-c2nsc3c(N4CCN(C(=O)c5ccco5)CC4)ncnc23)cc1 was read as Spn DPM-DC inh active, A340 absorber 1.08, NADH enzymes 18.0%, Spn MK inh 9.0, Autofluor 339 2.79* and Spn PMK inh 11.0.
`N#Cc1c(N)sc(=S)c2c1CCN(Cc1ccccc1)C2` gave A340 absorber 1.07, NADH enzymes 15.0%, Spn MK inh 0.0, Autofluor 339 4.29* and Spn PMK inh 29.0*.
`c1nc2sc3c(c2c2nnnn12)CCC3` gave A340 absorber 1.03, NADH enzymes 10.0%, Spn MK inh 8.0, Autofluor 339 2.11* and Spn PMK inh 12.0.
`CCOC(=O)Cc1c(C)c2c(C)[nH]nc2oc1=O` gave Spn DPM-DC inh inactive, A340 absorber 0.98, NADH enzymes 7.0%, Spn MK inh 0.0, Autofluor 339 1.31 and Spn PMK inh 15.0.
O=C(c1cccc(-n2cnnn2)c1)N1CCOCC1 was read as Spn DPM-DC inh inactive, A340 absorber 1.07, NADH enzymes 3.0%, Spn MK inh 6.0, Autofluor 339 1.06 and Spn PMK inh 3.0.
Screening Cc1cc(OCC(=O)NCCO)ccc1Cl returned Spn DPM-DC inh inactive, A340 absorber 1.05, NADH enzymes 3.0%, Spn MK inh 6.0, Autofluor 339 1.11 and Spn PMK inh 2.0.
CCOCc1cc(C)[nH]c(=O)c1C#N was read as A340 absorber 1.08, NADH enzymes 4.0%, Spn MK inh 4.0, Autofluor 339 4.46* and Spn PMK inh 4.0.
Screening CCCn1c(-c2ccccc2)nc2c(=O)n(C)c(=O)[nH]c21 returned A340 absorber 1.05, NADH enzymes 0.0%, Spn MK inh 0.0, Autofluor 339 2.19* and Spn PMK inh 0.0.
`COc1cccc2c(=O)n(CC(=O)NC3CCCCC3)ccc12` gave Spn DPM-DC inh inactive, A340 absorber 1.11, NADH enzymes 4.0%, Spn MK inh 7.0, Autofluor 339 1.33 and Spn PMK inh 4.0.
`O=c1oc(-c2cccc(S(=O)(=O)N3CCOCC3)c2)nc2ccccc12` gave Spn DPM-DC inh inactive, A340 absorber 1.02, NADH enzymes 5.0%, Spn MK inh 5.0, Autofluor 339 1.03 and Spn PMK inh 9.0.
`CCS(=O)(=O)c1nc2ccccc2n1Cc1ccccc1Cl` gave Spn DPM-DC inh inactive, A340 absorber 0.98, NADH enzymes 3.0%, Spn MK inh 4.0, Autofluor 339 1.03 and Spn PMK inh 0.0.

Screening data as filed in PubChem BioAssay.
